Results published in PubChem BioAssay (EPA / NIEHS).
Calls of active or inactive are those of the source. The calls were made as follows: active = hit-call score of the fitted dose curve at least 0.9, where 1 is the maximum; inactive = score below 0.9.

Legend:
[1] = ATG_ISRE_CIS: Attagene CIS-FACTORIAL HepG2 Assay for human Interferon Regulatory Factor 1 (IRF1) binding to an Interferon-Stimulated Response Element (ISRE) (AID 2282948); conditions: HepG2 ISRE cis-reporter (Attagene), mRNA transcription readout; actives raise or lower the signal
Outline: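 Read-out: fluorescent RT-PCR products resolved by capillary electrophoresis, reporting endogenous transcription factor activity via ISRE-driven reporter mRNA in transfected HepG2 cells dosed for 24 h; gain or loss fitted relative to DMSO.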

[2] = ATG_M_32_CIS: Attagene CIS-FACTORIAL HepG2 Assay for M32 Transcription Factor (Internal Marker) (AID 2282949); conditions: HepG2 Attagene cis-factorial M32 reporter, mRNA; actives raise or lower the signal;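 also: background control marker of the multiplexed CIS panel rather than a real target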
Outline: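 Transient MRTU transfection of HepG2; 24 h compound treatment; TriZol RNA, oligo(dT) RT, reporter PCR, 6-FAM primer extension, HpaI cut, CE. Gain/loss of signal vs DMSO.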

[3] = ATG_M_06_CIS: Attagene CIS-FACTORIAL HepG2 Assay for M06 Transcription Factor (Internal Marker) (AID 2282950); conditions: HepG2 Attagene CIS-FACTORIAL M06 internal marker reporter; actives raise or lower the signal
Outline: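 Measured 24 h post-dosing in transiently transfected HepG2 cells, this internal-marker endpoint reports reporter mRNA via RT-PCR with fluorescent primer extension and capillary electrophoresis. DMSO served as negative control and baseline for bidirectional fitting.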

[4] = molecular target: Hypoxia-inducible factor 1-alpha (Homo sapiens) (UniProt Q16665); assay: ATG_HIF1a_CIS: Attagene CIS-FACTORIAL HepG2 Assay for human Hypoxia Inducible Factor 1 (HIF1A) (AID 2282951); conditions: HepG2 Attagene cis-factorial HIF1a reporter transcription; actives raise or lower the signal
Outline: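 Activity is fitted in both directions relative to DMSO. Reporter transcripts are read by RT-PCR, fluorescent primer extension and capillary electrophoresis after 24 h chemical treatment. The cells are HepG2 carrying transiently transfected cis-element-driven reporter units responding to endogenous factors.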

[5] = molecular target: Hepatocyte nuclear factor 6 (Homo sapiens) (UniProt Q9UBC0); assay: ATG_HNF6_CIS: Attagene CIS-FACTORIAL HepG2 Assay for human Hepatocyte Nuclear Factor 6 (HNF6) (AID 2282952); conditions: HepG2 Attagene cis-factorial HNF6 reporter transcription; actives raise or lower the signal
Outline: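 Endogenous factor activity read in transiently transfected HepG2 via promoter-regulated reporter transcripts. RNA harvested 24 h post-dosing, reverse-transcribed, PCR-amplified, FAM-labelled, HpaI-digested and resolved by capillary electrophoresis; fitted in both directions against DMSO.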

[6] = molecular target: Heat shock factor protein 1 (Homo sapiens) (UniProt Q00613); assay: ATG_HSE_CIS: Attagene CIS-FACTORIAL HepG2 Assay for human Heat Shock Transcription Factor 1 (HSE) (AID 2282953); conditions: HepG2 HSE cis-reporter, Attagene RNA transcription; actives raise or lower the signal
Outline: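 Reporter mRNA induction in HepG2 is measured 24 h after dosing, using transiently transfected multiplexed cis-regulated reporter units. Signal comes from capillary electrophoresis of labelled RT-PCR products, with DMSO as negative control.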

[7] = ATG_MRE_CIS: Attagene CIS-FACTORIAL HepG2 Assay for human Metal Responsive Element (MRE) (AID 2282954); conditions: HepG2 MRE cis-reporter transcription, Attagene multiplex; actives raise or lower the signal
Outline: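 RT-PCR/capillary electrophoresis readout of reporter mRNA, 24 h post-dosing, in HepG2 cells transfected with multiplexed cis-regulated reporter constructs. Gain or loss of signal fitted bidirectionally against DMSO baseline.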

[8] = molecular target: Paired box protein Pax-6 (Homo sapiens) (UniProt P26367); assay: ATG_Pax6_CIS: Attagene CIS-FACTORIAL HepG2 Assay for human Paired Box 6 (PAX6) (AID 2282956); conditions: HepG2 CIS-FACTORIAL PAX6 reporter transcription, RNA readout; actives raise or lower the signal
Outline: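 Readout: reporter transcript fluorescence after RT-PCR and capillary electrophoresis. Cells: HepG2, transiently transfected with cis-regulated MRTUs. Exposure 24 h. Gain or loss of signal fitted bidirectionally relative to DMSO.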

[9] = ATG_PXRE_CIS: Attagene CIS-FACTORIAL HepG2 Assay for human Pregnane X Receptor Element (PXRE) (AID 2282957); conditions: HepG2 Attagene CIS-FACTORIAL PXRE reporter, mRNA; actives raise or lower the signal
Outline: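 Reporter transcripts under endogenous PXR-responsive cis-regulation quantified from total RNA of transfected HepG2 cells 24 h post-dosing, via RT-PCR with fluorescent primer extension and capillary electrophoresis. Gain or loss of signal fitted against DMSO baseline.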

[10] = ATG_PPRE_CIS: Attagene CIS-FACTORIAL HepG2 Assay for human Peroxisome Proliferator-activated Response Element (PPRE) (AID 2282958); conditions: HepG2 PPRE cis-element reporter, Attagene transcription factor profiling; actives raise or lower the signal
Outline: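 Endogenous PPRE-driven transcription is measured in HepG2 cells carrying transfected multi-reporter constructs. Reporter transcripts are quantified by RT-PCR, HpaI digestion and capillary electrophoresis 24 h after dosing. DMSO baseline, bidirectional fit.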

[11] = ATG_RORE_CIS: Attagene CIS-FACTORIAL HepG2 Assay for human RAR-related Orphan Receptor Element (RORE) (AID 2282959); conditions: HepG2 Attagene cis-factorial RORE reporter, mRNA; actives raise or lower the signal
Outline: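 RORE reporter transcripts reflecting endogenous factor activity were read after 24 h compound exposure of transfected HepG2 cells, using reverse transcription, PCR, fluorescent labelling and capillary electrophoresis sizing. Gain or loss fitted against DMSO.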

[12] = ATG_Sox_CIS: Attagene CIS-FACTORIAL HepG2 Assay for human SRY-box transcription factor (SOX) (AID 2282960); conditions: HepG2 Attagene cis-factorial SOX reporter, mRNA; actives raise or lower the signal
Outline: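 Reporter transcripts, measured by RT-PCR and capillary electrophoresis of labelled fragments, report endogenous SOX transcription factor activity. Transiently transfected human HepG2 cells receive chemical for 24 h; changes in either direction are fitted relative to DMSO.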

[13] = molecular target: Transcription factor Sp1 (Homo sapiens) (UniProt P08047); assay: ATG_Sp1_CIS: Attagene CIS-FACTORIAL HepG2 Assay for human Specificity Protein 1 (Sp1) (AID 2282961); conditions: HepG2 Sp1 cis-reporter transcription, actives raise or lower the signal
Outline: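 Read-out is reporter transcript level, measured by RT-PCR and fluorescent capillary electrophoresis after 24 h chemical treatment. System: transiently transfected HepG2 cells reporting endogenous transcription factor activity; gain or loss fitted against DMSO baseline.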

[14] = ATG_SREBP_CIS: Attagene CIS-FACTORIAL HepG2 Assay for human Sterol Regulatory Element Binding (SREBP) (AID 2282962); conditions: HepG2 Attagene cis-factorial SREBP reporter, mRNA; actives raise or lower the signal
Outline: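 Readout: fluorescent reporter-transcript peaks resolved by capillary electrophoresis after RT-PCR. Cells were human HepG2 carrying transfected cis-promoter reporter constructs, dosed for 24 h. Gain or loss of signal was fitted against DMSO controls.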

[15] = molecular target: Signal transducer and activator of transcription 3 (Homo sapiens) (UniProt P40763); assay: ATG_STAT3_CIS: Attagene CIS-FACTORIAL HepG2 Assay for human Signal Transducer and Activator of Transcription 3 (STAT3) (AID 2282963); conditions: HepG2, Attagene cis-factorial STAT3 reporter transcription; actives raise or lower the signal
Outline: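 Readout: fluorescent reporter mRNA fragments resolved by capillary electrophoresis. Setup: HepG2 transfected with MRTUs reporting endogenous transcription-factor activity, dosed 24 h. Gain or loss of signal fitted bidirectionally against DMSO control.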

[16] = ATG_TA_CIS: Attagene CIS-FACTORIAL HepG2 Assay for human TA Basal Promoter (AID 2282964); conditions: HepG2 Attagene CIS-factorial TA basal promoter reporter; actives raise or lower the signal
Outline: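 Cis-factorial format in HepG2: reporters report endogenous factors, not chimeric Gal4 fusions. After 24 h treatment, reporter transcripts were measured by RT-PCR-capillary electrophoresis fluorescence, analysed bidirectionally versus DMSO.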

[17] = ATG_TCF_b_cat_CIS: Attagene CIS-FACTORIAL HepG2 Assay for human T-Cell-Factor with beta-catenin (TCF/b-cat) (AID 2282965); conditions: HepG2 TCF/beta-catenin cis-reporter transcription, actives raise or lower the signal
Outline: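 HepG2, transient MRTU transfection, cis-element-driven reporters (endogenous TFs). 24 h compound exposure. Readout: reporter mRNA by RT-PCR + 6-FAM primer extension, HpaI digest, capillary electrophoresis. Gain/loss fit vs DMSO baseline.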

[18] = ATG_GRE_CIS: Attagene CIS-FACTORIAL HepG2 Assay for human Glucocorticoid Response Elements (GRE) (AID 2282947); conditions: HepG2 GRE cis-reporter, Attagene multiplex mRNA; actives raise or lower the signal
Outline: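 Read-out: fluorescent reporter-transcript fragments separated by capillary electrophoresis after RT-PCR. Transiently transfected HepG2 cells carrying cis-element-driven reporter units were dosed for 24 h; gain or loss of signal fitted against DMSO control.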

[19] = ATG_PBREM_CIS: Attagene CIS-FACTORIAL HepG2 Assay for human Phenobarbital-responsive Enhancer Module (PBREM) (AID 2282955); conditions: HepG2 PBREM cis-reporter, Attagene multiplexed transcription; actives raise or lower the signal
Outline: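 Endogenous transcription factor activity was read from reporter transcripts in transiently transfected human HepG2 liver cells after 24 h dosing. RT-PCR products were fluorescently labelled, HpaI-cut and sized by capillary electrophoresis; activity fitted bidirectionally against DMSO baseline.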

Measured: AC50

Chain of Signal transducer and activator of transcription 3 (Homo sapiens) (P40763 whole entry, looked up, the tested form may be a part): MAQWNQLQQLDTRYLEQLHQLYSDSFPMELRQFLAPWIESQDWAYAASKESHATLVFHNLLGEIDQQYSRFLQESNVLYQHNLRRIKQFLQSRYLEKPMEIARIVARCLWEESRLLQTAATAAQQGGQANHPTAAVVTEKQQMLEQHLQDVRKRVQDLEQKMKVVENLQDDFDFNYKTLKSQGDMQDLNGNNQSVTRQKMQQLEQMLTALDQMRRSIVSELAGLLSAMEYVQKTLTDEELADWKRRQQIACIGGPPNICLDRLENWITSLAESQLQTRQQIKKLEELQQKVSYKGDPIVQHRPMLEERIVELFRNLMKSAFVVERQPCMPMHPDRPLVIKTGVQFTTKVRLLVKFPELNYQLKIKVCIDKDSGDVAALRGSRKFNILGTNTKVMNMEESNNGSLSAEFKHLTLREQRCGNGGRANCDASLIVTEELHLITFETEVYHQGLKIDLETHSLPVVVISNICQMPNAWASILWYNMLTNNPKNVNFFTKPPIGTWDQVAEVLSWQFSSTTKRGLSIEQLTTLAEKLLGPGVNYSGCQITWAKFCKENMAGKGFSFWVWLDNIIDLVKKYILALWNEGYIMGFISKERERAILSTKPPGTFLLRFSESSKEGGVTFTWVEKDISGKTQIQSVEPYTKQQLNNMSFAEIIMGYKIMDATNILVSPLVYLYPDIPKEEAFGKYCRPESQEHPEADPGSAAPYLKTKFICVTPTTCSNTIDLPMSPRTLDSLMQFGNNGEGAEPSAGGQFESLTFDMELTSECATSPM
Chain of Hypoxia-inducible factor 1-alpha (Homo sapiens) (Q16665 whole entry, looked up): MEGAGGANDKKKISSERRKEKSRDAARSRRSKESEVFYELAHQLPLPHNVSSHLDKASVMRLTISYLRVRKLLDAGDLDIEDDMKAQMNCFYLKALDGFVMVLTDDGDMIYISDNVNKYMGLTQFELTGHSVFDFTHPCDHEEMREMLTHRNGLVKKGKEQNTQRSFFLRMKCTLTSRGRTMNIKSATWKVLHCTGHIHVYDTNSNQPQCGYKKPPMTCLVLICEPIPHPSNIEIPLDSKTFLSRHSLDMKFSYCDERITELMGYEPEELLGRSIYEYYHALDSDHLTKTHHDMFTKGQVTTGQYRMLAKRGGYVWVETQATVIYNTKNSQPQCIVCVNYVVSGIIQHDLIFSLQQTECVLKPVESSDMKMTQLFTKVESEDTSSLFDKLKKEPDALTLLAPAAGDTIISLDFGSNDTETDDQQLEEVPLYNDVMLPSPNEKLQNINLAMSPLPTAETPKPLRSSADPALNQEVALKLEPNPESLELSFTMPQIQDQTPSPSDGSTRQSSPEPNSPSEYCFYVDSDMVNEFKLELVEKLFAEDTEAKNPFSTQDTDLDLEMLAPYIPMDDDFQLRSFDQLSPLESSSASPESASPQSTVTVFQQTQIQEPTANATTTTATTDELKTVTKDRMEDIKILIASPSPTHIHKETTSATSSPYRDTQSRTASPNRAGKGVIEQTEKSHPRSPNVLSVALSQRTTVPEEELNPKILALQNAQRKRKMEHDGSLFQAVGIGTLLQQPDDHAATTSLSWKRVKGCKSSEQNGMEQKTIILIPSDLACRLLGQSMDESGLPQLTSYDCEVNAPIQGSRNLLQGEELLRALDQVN
Chain of Hepatocyte nuclear factor 6 (Homo sapiens) (Q9UBC0 whole entry, looked up): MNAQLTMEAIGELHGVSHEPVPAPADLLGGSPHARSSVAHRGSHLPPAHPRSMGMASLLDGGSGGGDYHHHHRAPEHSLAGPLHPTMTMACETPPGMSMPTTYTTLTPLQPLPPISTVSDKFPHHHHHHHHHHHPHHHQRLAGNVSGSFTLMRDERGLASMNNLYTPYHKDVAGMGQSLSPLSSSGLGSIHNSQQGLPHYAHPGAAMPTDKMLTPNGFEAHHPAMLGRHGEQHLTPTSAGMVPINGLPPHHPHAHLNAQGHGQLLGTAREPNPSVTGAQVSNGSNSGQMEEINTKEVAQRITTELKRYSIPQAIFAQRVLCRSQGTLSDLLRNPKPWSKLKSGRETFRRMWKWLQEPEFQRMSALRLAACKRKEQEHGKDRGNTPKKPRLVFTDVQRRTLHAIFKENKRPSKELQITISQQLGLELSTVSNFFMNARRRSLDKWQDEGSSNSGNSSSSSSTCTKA
Chain of Heat shock factor protein 1 (Homo sapiens) (Q00613 whole entry, looked up): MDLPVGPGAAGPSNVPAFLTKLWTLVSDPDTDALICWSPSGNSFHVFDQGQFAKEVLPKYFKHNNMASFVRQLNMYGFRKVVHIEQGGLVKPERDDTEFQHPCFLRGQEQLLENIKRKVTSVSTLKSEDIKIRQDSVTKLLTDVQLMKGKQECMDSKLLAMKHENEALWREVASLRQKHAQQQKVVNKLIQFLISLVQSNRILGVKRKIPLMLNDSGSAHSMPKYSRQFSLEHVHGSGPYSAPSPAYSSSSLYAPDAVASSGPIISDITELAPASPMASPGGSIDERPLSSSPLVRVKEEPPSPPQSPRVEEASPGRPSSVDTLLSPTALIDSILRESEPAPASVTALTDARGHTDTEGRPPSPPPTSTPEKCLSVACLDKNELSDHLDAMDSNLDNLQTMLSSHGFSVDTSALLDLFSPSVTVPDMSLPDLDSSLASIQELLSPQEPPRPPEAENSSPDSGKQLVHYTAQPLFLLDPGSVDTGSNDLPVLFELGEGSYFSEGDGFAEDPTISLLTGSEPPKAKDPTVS
Chain of Transcription factor Sp1 (Homo sapiens) (P08047 whole entry, looked up): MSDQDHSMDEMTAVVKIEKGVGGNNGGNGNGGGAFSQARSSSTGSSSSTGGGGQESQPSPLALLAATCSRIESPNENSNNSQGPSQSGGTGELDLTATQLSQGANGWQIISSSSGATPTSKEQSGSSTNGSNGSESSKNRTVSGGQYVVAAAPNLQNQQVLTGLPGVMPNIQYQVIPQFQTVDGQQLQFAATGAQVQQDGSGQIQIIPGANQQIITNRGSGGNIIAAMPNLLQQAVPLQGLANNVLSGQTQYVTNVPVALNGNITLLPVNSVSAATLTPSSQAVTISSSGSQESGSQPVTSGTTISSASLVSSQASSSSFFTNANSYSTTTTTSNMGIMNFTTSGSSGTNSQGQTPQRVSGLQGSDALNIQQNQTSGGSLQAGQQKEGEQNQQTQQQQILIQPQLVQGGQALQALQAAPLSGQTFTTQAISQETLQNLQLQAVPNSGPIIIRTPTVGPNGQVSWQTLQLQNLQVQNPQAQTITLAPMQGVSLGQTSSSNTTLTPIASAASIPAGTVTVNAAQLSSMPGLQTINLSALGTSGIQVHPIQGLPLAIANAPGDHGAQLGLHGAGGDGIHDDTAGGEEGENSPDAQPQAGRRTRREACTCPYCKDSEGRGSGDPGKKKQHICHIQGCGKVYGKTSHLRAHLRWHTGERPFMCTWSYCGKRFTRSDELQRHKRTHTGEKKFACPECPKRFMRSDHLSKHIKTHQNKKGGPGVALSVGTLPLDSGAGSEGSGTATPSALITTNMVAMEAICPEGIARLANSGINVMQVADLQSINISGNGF
Chain of Paired box protein Pax-6 (Homo sapiens) (P26367 whole entry, looked up): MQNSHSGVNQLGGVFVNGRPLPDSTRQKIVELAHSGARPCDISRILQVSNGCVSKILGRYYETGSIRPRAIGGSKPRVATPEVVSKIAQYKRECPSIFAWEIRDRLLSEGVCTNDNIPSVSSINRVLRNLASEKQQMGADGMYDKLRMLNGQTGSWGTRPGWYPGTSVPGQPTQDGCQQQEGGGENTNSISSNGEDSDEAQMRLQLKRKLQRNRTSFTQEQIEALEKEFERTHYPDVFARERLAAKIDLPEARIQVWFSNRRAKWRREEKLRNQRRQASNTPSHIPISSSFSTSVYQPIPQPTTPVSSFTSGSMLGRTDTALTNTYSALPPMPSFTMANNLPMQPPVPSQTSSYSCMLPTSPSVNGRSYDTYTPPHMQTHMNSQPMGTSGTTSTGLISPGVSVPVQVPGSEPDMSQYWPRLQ

O=C1NC2NC(=O)NC2N1 (stereo not given)
active: [9] 27.9 µM
not listed: [18] | [19]
inactive: all other assays above

COC(=O)C=C(C)CCC=C(C)C
active: [9] 7.51 µM
not listed: [6] | [15] | [18] | [19]
inactive: all other assays above

CN(C)c1ccncc1
active: [9] 71.6 µM
not listed: [1] | [6] | [7] | [10] | [18] | [19]
inactive: all other assays above

O=CN1CCOCC1
not listed: [4] | [15] | [18] | [19]
inactive: all other assays above

CCC(=O)OCCOc1ccccc1
not listed: [6] | [10] | [18] | [19]
inactive: all other assays above

CCCCCCCC(=O)OCCCCCC
not listed: [1] | [4] | [9]
inactive: all other assays above

O=C(O)CCCCCCCCCCCC(=O)O
not listed: [14] | [15] | [18] | [19]
inactive: all other assays above

COc1cc([C@@H]2c3cc4c(cc3[C@@H](O[C@@H]3O[C@@H]5CO[C@@H](C)O[C@H]5[C@H](O)[C@H]3O)[C@H]3COC(=O)[C@H]23)OCO4)cc(OC)c1O
active: [9] 35.2 µM
not listed: [14] | [18] | [19]
inactive: all other assays above

Nc1ccc(NCCO)c([N+](=O)[O-])c1
not listed: [1] | [7] | [15]
inactive: all other assays above

CCCC(=O)OCCc1ccccc1
not listed: [1] | [6]
inactive: all other assays above

CCCCC(CC)(CO)CO
not listed: [11] | [18]
inactive: all other assays above

OC[C@H]1O[C@@H](Oc2ccc(O)cc2)[C@H](O)[C@@H](O)[C@@H]1O
not listed: [1] | [10] | [14] | [18] | [19]
inactive: all other assays above

CC(O)C1CCCCC1 (stereo not given)
not listed: [1] | [5] | [7] | [9]
inactive: all other assays above

O=C1CCCC=CCCCCCCCCCC1
active: [1] 41.2 µM | [6] 63 µM | [9] 9.05 µM | [13] 48.8 µM | [17] 49.3 µM
not listed: [18]
inactive: all other assays above

CC(C)(CO)[C@@H](O)C(=O)NCCC(=O)O
active: [9] 53.4 µM
not listed: [1] | [4] | [7] | [11] | [18]
inactive: all other assays above

CCCCC1(COC(=O)CCC(=O)O)C(=O)N(c2ccccc2)N(c2ccccc2)C1=O
active: [9] 19.5 µM
not listed: [4] | [18] | [19]
inactive: all other assays above

CCN(CCN)c1cccc(C)c1
active: [9] 36.2 µM
not listed: [6] | [10] | [18]
inactive: all other assays above
